Screens (PubChem)
Sampled rows, rich in hits. Any-hit rate of the full collection: about 2.4%.
TMEM16A inh – TMEM16A chloride channel inhibitors, primary screen, cell-based, HTS | 1.2% of 310,000 active | normalized B-score (activity score, 25-100; higher = stronger inhibition) at 10 µM | AID 588511, 2011 | HEK293 TMEM16A/YFP iodide influx fluorescence, ionomycin | Anoctamin-1 (Mus musculus), Q8BHY3;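 active means ratio plate-corrected score three or more library SD toward inhibition, starting fluorescence score within five deviations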;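 further: score derived from kinetic fluorescence span divided by baseline fluorescence per well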
Target sequence (Q8BHY3 whole entry, looked up): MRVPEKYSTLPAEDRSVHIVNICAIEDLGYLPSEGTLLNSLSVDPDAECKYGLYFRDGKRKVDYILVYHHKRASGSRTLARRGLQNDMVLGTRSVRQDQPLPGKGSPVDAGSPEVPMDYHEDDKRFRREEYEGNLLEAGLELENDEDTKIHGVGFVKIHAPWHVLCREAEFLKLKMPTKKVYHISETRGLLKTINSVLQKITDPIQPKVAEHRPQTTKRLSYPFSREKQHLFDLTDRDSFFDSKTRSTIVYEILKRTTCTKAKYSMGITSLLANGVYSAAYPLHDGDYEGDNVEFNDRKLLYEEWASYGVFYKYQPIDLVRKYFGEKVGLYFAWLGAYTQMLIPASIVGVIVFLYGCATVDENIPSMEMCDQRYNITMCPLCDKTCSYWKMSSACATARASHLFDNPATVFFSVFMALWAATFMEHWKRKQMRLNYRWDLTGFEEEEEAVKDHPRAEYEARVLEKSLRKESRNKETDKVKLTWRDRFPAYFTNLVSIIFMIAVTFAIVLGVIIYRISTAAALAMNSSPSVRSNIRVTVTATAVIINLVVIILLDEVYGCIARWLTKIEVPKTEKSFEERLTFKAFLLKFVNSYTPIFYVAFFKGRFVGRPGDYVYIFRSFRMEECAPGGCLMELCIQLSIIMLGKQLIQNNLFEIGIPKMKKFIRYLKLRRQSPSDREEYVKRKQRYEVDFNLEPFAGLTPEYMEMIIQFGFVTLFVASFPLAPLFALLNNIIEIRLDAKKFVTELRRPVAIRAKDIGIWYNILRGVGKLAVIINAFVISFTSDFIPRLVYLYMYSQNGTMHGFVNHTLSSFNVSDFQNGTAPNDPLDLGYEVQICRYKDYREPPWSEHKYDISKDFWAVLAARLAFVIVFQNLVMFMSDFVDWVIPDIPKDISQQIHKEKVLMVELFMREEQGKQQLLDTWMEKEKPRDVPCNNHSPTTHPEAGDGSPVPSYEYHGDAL
CRFBP-R2 agonist – agonists of CRF-BP/CRF-R2 complex, primary screen, cell-based, HEK293, calcium dye fluorescence, uHTS; activation, % at 13.2 µM; calcium dye fluorescence (FLIPR); percent of saturating CRF peptide response; AID 588473, 2011; 0.46% of 350,000 active; CRF-binding protein / CRF receptor 2 complex (human);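 active means activation of at least 50%, plus an integration ratio under a set limit after plate pattern correction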;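 further: plate controls were neutral control wells without compound for no effect and CRF at EC100 for full effect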
RTF Ca sens act – cardiac RTF calcium sensitivity activators, primary screen, biochemical, IANBD-TnC fluorescence, EC20 calcium; activation, % at 7.2 µM; AID 493008, 2010; Troponin I, cardiac muscle (Homo sapiens) + Troponin T, cardiac muscle (Homo sapiens) + …; IANBD-labeled TnC RTF fluorescence at EC20 calcium; 0% EC20 calcium, 100% full calcium; 0.24% of 340,000 active;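 active means activation above the mean over all tested compounds plus 3 SD, cut at about 30% in these data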;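 further: rise in fluorescence read as greater calcium sensitivity of cardiac thin filaments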
Cardiac RTF inh – cardiac RTF calcium sensitivity inhibitors, primary screen, biochemical, IANBD-TnC fluorescence, EC70 calcium; 0.12% of 340,000 active; IANBD-labeled cardiac RTF, Ca2+ fluorescence; Troponin I, cardiac muscle (Homo sapiens) + Troponin T, cardiac muscle (Homo sapiens) + …; inhibition, % at 7.15 µM;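 active means inhibition above the mean inhibition of all tested compounds plus 3 SD, cut at about 17% in these data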;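 further: assay run at fixed EC70 calcium of 1.6 mM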
CRFBP-R2 block – antagonists of CRF-BP/CRF-R2 complex, primary screen, cell-based, HEK293, calcium dye fluorescence, uHTS. 0.59% of 350,000 active. CRF-induced calcium fluorescence. inhibition, % at 11.8 µM;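 active means inhibition of the ligand-induced calcium signal above about 50% at the single tested concentration, limit read from the data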
ANO1 activ – TMEM16A chloride channel activators or potentiators, primary screen, cell-based, HTS; 0.3% of 340,000 active; HEK293 TMEM16A/YFP-H148Q/I152L, iodide quench fluorescence; stronger effect = lower value; B-score at 10 µM; Anoctamin-1 (Mus musculus), Q8BHY3;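 active means fluorescence-ratio B-score plate-corrected deviation score at least 3 library SD below zero, with starting fluorescence score within 5 deviations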;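 further: channel opened by trigger with iodide after compound preincubation; score built on the fluorescence ratio of max minus min over baseline; more negative score means more quench and so TMEM16A activation or potentiation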
Starred values were filed as active, the others as inactive.

How did O=C(C=Cc1cccc(O)c1)c1ccccc1O do in these assays?
CRFBP-R2 agonist: 1.4; RTF Ca sens act: -3.0; Cardiac RTF inh: -1.5; CRFBP-R2 block: -16.4; ANO1 activ: inactive

How did CCCCN1C(=N)N([C@@H](CCC)CN2CCC[C@H]2CN2C(N)=NC[C@H]2C(C)C)C[C@H]1[C@H](C)CC do in these assays?
CRFBP-R2 agonist: 2.0; RTF Ca sens act: -0.1; Cardiac RTF inh: -5.7; CRFBP-R2 block: -3.6

Results for COc1ccccc1N1CCN(CCC(=O)Nc2ccc(F)cc2)CC1 ?
TMEM16A inh: inactive; CRFBP-R2 agonist: -0.3; RTF Ca sens act: -4.0; Cardiac RTF inh: 6.6; CRFBP-R2 block: 4.5; ANO1 activ: inactive

What do the screens show for `CNc1ccccc(-c2ccc3cc4c(cc3n2)OCO4)c1=O`?
TMEM16A inh: inactive; CRFBP-R2 agonist: 9.0; RTF Ca sens act: 9.6; Cardiac RTF inh: -5.1; CRFBP-R2 block: -6.2; ANO1 activ: inactive

Results for Cc1cccn2c(CNCCc3ccco3)c(C(=O)N3CCOCC3)nc12 ?
CRFBP-R2 agonist: 1.7; RTF Ca sens act: 9.5; Cardiac RTF inh: -3.4; CRFBP-R2 block: 20.5; ANO1 activ: inactive

How did CCOc1ccc(NC(=O)CN(C)C(=O)CC(NC(=O)c2ccccc2)c2ccccc2)cc1OCC (stereo not drawn) do in these assays?
TMEM16A inh: inactive; CRFBP-R2 agonist: 23.2; RTF Ca sens act: -6.5; Cardiac RTF inh: -6.0; CRFBP-R2 block: -26.7; ANO1 activ: -4.95*

Results for O=Cc1cn(-c2ccccc2)nc1-c1ccc2c(c1)OCCO2 ?
TMEM16A inh: inactive; CRFBP-R2 agonist: 5.3; RTF Ca sens act: 9.9; Cardiac RTF inh: -19.1; CRFBP-R2 block: 61.1*; ANO1 activ: inactive

How did COc1ccc(-c2nn(-c3ccccc3)cc2/C=C2/SC(=S)N(CCC(=O)O)C2=O)c(C)c1 do in these assays?
TMEM16A inh: inactive; CRFBP-R2 agonist: -0.9; RTF Ca sens act: -9.8; Cardiac RTF inh: 1.9; CRFBP-R2 block: 52.0*; ANO1 activ: inactive

How did O=C1c2ccccc2-c2cccc(NS(=O)(=O)c3ccc(C(F)(F)F)cc3)c21 do in these assays?
TMEM16A inh: inactive; CRFBP-R2 agonist: 96.8*; RTF Ca sens act: 2.5; Cardiac RTF inh: -12.5; CRFBP-R2 block: -63.3; ANO1 activ: inactive

What do the screens show for `Cc1ccc(S(=O)(=O)NCCC(=O)N2CCCC(C)C2)cc1` (stereo not drawn)?
TMEM16A inh: inactive; CRFBP-R2 agonist: -1.4; RTF Ca sens act: -2.2; Cardiac RTF inh: -3.0; CRFBP-R2 block: -0.6; ANO1 activ: inactive

Results for COc1ccccc1-c1c(C)nn2c(N3CCOCC3)cc(C)nc12 ?
TMEM16A inh: inactive; CRFBP-R2 agonist: -0.4; RTF Ca sens act: -0.7; Cardiac RTF inh: -2.9; CRFBP-R2 block: 3.4; ANO1 activ: inactive

Results for O=C(NCCc1ccc(F)cc1)Nc1ccc([N+](=O)[O-])cc1 ?
TMEM16A inh: inactive; CRFBP-R2 agonist: 0.1; RTF Ca sens act: 0.6; Cardiac RTF inh: -1.5; CRFBP-R2 block: 21.6; ANO1 activ: inactive

What do the screens show for `CCOC(=O)c1c(NC(=O)CSc2nc3ccccc3s2)sc(C(C)=O)c1C`?
TMEM16A inh: 25*; CRFBP-R2 agonist: 4.4; RTF Ca sens act: 2.1; Cardiac RTF inh: 5.1; CRFBP-R2 block: 39.2; ANO1 activ: inactive

What do the screens show for `COC(=O)C1=C/C=C\CN(C(c2ccccc2)c2ccccc2)/C=C\1C(=O)OC`?
CRFBP-R2 agonist: 0.8; CRFBP-R2 block: 52.3*

How did COc1ccccc1NS(=O)(=O)c1ccc(N/N=C/c2c(C)nn(-c3ccccc3)c2N2CCCC2)c([N+](=O)[O-])c1 do in these assays?
TMEM16A inh: inactive; CRFBP-R2 agonist: -2.5; RTF Ca sens act: 0.4; Cardiac RTF inh: -6.6; CRFBP-R2 block: 55.7*; ANO1 activ: inactive

What do the screens show for `CC(NS(=O)(=O)c1ccccc1)C(=O)Nc1ccc2c(c1)OCCO2` (stereo not drawn)?
TMEM16A inh: inactive; CRFBP-R2 agonist: -1.2; RTF Ca sens act: -2.0; Cardiac RTF inh: -3.2; CRFBP-R2 block: 1.2; ANO1 activ: inactive

Results for CC(S(=O)(=O)c1ccccc1)S(=O)(=O)c1ccccc1 ?
CRFBP-R2 agonist: 6.3; CRFBP-R2 block: 13.3

What do the screens show for `C=CC[C@@H](CC(=O)NCCO)C(=O)NCCOC(=O)[C@@H](CC=C)Cc1ccc(F)cc1`?
CRFBP-R2 agonist: -1.9; RTF Ca sens act: 0.2; Cardiac RTF inh: 5.1; CRFBP-R2 block: 9.5

How did Cc1cccc(NC(=O)c2cnn3ccccc23)c1C do in these assays?
TMEM16A inh: inactive; CRFBP-R2 agonist: -2.3; RTF Ca sens act: -6.0; Cardiac RTF inh: -10.9; CRFBP-R2 block: -12.9; ANO1 activ: inactive

What do the screens show for `O=c1oc2c(CN3CCN(CCO)CC3)c(O)ccc2cc1-c1ccccn1`?
TMEM16A inh: inactive; CRFBP-R2 agonist: 70.9*; RTF Ca sens act: -1.4; Cardiac RTF inh: 1.3; CRFBP-R2 block: -14.8; ANO1 activ: inactive

How did CCOC(=O)c1ccc(NC(=O)CN2C(=O)CSC2=O)cc1 do in these assays?
TMEM16A inh: inactive; CRFBP-R2 agonist: -0.5; RTF Ca sens act: -1.5; Cardiac RTF inh: -9.9; CRFBP-R2 block: 102.2*; ANO1 activ: inactive

Results for Cc1cc(Cl)ccc1C(=O)C1CCCN(C(=O)CN2CCOC2=O)C1 (stereo not drawn) ?
TMEM16A inh: inactive; CRFBP-R2 agonist: -0.8; RTF Ca sens act: 0.4; Cardiac RTF inh: -8.4; CRFBP-R2 block: -4.0; ANO1 activ: inactive

How did COc1ccc(-c2nc3c(c(=O)c4ccccc4n3C)c(=O)n2Cc2ccccc2)cc1 do in these assays?
TMEM16A inh: inactive; CRFBP-R2 agonist: 52.7*; RTF Ca sens act: 3.3; Cardiac RTF inh: -2.1; CRFBP-R2 block: -36.7; ANO1 activ: inactive

Results for Cc1cccn2c(=O)c3cc(S(=O)(=O)c4ccccc4)c(=N)n(Cc4ccco4)c3nc12 ?
TMEM16A inh: inactive; CRFBP-R2 agonist: 1.2; RTF Ca sens act: 2.4; Cardiac RTF inh: -4.7; CRFBP-R2 block: 6.9; ANO1 activ: inactive

How did Cc1ccc(C(=O)Nc2cccnc2)cc1S(=O)(=O)N1CCCCCC1 do in these assays?
TMEM16A inh: inactive; CRFBP-R2 agonist: 1.7; RTF Ca sens act: -0.3; Cardiac RTF inh: -6.4; CRFBP-R2 block: -25.7; ANO1 activ: inactive

Results for COC(=O)C(NC(=O)CCc1c(C)nc2c(c(C)nn2-c2ccccc2)c1C)C(C)C (stereo not drawn) ?
TMEM16A inh: inactive; CRFBP-R2 agonist: -2.1; RTF Ca sens act: 0.6; Cardiac RTF inh: -6.7; CRFBP-R2 block: 3.1; ANO1 activ: inactive

What do the screens show for `CCn1cc(C(=O)OCC(=O)c2cc(C)n(-c3ccc(OC(F)F)cc3)c2C)c(=O)c2ccc(C)nc21`?
TMEM16A inh: inactive; CRFBP-R2 agonist: -2.5; RTF Ca sens act: 9.1; Cardiac RTF inh: 0.3; CRFBP-R2 block: 60.0*; ANO1 activ: inactive
